# This is a sample that favours compounds with a hit; in the whole collection about 2.3% have one here.
# M1 PAM parental = counter-screen for M1 PAMs: effect in parental CHO-K1 cells. hit rate 0.02% among 360,000. AID 602247. activation, % at 3 µM. ATP EC20, Fluo-8 calcium fluorescence; 0% at ATP EC20, 100% at ATP max;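 active = activation above the run cutoff, the mean activation of all test compounds plus 3 SD, cut at about 40% in these data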;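 also: peak over basal fluorescence ratio in a 140 s read after ATP addition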
# M1 PAM = potentiates human M1 receptor response to acetylcholine. P11229. CHO-K1 hM1, Fluo-8 calcium fluorescence, ACh EC20; 0% = ACh EC20, 100% = maximal ACh. hit rate 0.088% among 360,000. activation, % at 3 µM; in the data active = activation above about 19%, passing the limit was not always enough
# Target sequence (P11229 whole entry, looked up): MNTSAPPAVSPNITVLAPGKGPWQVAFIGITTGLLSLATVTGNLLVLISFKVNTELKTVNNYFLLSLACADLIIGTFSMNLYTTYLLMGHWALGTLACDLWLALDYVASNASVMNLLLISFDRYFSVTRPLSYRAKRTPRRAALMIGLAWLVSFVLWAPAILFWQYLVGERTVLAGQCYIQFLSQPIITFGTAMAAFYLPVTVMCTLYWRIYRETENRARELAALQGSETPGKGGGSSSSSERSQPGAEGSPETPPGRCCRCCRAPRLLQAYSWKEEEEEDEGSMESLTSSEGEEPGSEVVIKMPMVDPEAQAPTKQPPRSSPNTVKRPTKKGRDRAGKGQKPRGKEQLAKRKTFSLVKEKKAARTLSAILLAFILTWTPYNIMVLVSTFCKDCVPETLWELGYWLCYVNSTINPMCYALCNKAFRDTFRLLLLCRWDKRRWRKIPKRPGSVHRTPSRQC
# M1 ag parental = counter-screen for M1 agonists: effect in parental CHO-K1 cells | Fluo-8 calcium fluorescence; scaled to maximal ATP response, vehicle zero | activation, % at 3 µM | hit rate 0.48% among 360,000 | AID 602248; in the data active = activation above about 15%;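 also: untransfected CHO-K1 host cells lacking M1 receptor as counterscreen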
# CHRM1 antagonist = antagonists of human M1 muscarinic receptor; CHO-K1 hM1, Fluo-8 calcium fluorescence, ACh EC80 antagonist; inhibition, % at 3 µM; hit rate 1.3% among 360,000;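 active = percent inhibition above its own plate's cutoff, namely the mean of that plate's compound wells plus 3 SD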;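 also: peak over basal fluorescence ratio during 140 s after agonist addition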
# CHRM1 agonist = agonists of human M1 muscarinic receptor. P11229. CHO-K1 hM1, Fluo-8 calcium fluorescence, agonist mode; 0% DMSO, 100% acetylcholine EC100. activation, % at 3 µM. hit rate 0.33% among 360,000. AID 588814;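 active = activation above the run's mean compound activation plus 3 SD, cut at about 16% in these data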;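 also: peak over basal fluorescence ratio within a 140 s kinetic read after compound addition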
# CHO-K1 Ca antag = counter-screen for M1 antagonists: effect in parental CHO-K1 cells | AID 602250 | ATP-induced calcium, Fluo-8 fluorescence | hit rate 0.6% among 360,000 | inhibition, % at 3 µM;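 active = inhibition above a per-plate cutoff, the plate's mean sample inhibition plus 3 SD, cut at about 24% in these data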
# Hits are given with their value; i = inactive; nt = no result shown.
SMILES,M1 PAM parental,M1 PAM,M1 ag parental,CHRM1 antagonist,CHRM1 agonist,CHO-K1 Ca antag
COc1ccc(NC(=O)CN(C)C(=O)c2cccc(S(=O)(=O)N3CCN(Cc4ccccc4)CC3)c2)cc1,i,i,i,i,i,i
COc1ccc(NC(=O)CN2CCN(c3ccccc3)CC2)cc1,i,i,i,i,i,i
Cc1cccc([C@@H]2C[C@H]3CN(Cc4cccc(Cl)c4)C(=O)[C@]34CCCN24)n1,i,i,i,23.3,i,i
c1ccc(CNc2ncnc3scc(-c4cccs4)c23)nc1,i,i,i,30,i,i
CC(C)C[C@@H]1CN=C(N)N1C[C@@H]1CCCN1C[C@H](C)N1C[C@@H](Cc2ccccc2)N(CCCC2CCCC2)C1=N,i,i,i,34,i,i
CC1=C(C(=O)OCCC(C)C)C(c2ccc3c(c2)OCO3)NC(=O)N1 (stereo not drawn),i,i,i,i,i,i
COc1ccccc1CNC(=O)[C@H](C)NC(=O)C1CCN(C(=O)[C@@H](N)CC(C)C)CC1,i,i,i,i,i,i
CSc1ccc(CN(C)C(=O)C(c2ccccc2)c2ccccc2)cc1,i,i,i,i,i,i
O=C(CSC1=NS(=O)(=O)c2cc(F)ccc2N1)NCc1ccccc1,i,i,i,i,i,i
Cc1cc2oc(C(=O)NCc3ccccc3)cc(=O)c2cc1C,i,i,i,81.1,i,i
CN(CCN(C)C(C)(C)C)C(=O)C(c1ccccc1)c1ccccc1,i,i,i,97,i,i
Nc1nc2ccc(Cl)cc2cc1C(=O)NCc1ccc(Oc2ccccc2)cc1,i,nt,i,nt,nt,28
COc1cccc(CC2(CO)CCN(S(=O)(=O)N(C)C)CC2)c1,i,i,i,i,i,i
CCc1nc2ccccc2c(C(=O)OCC(=O)Nc2cccc(S(=O)(=O)N3CCOCC3)c2)c1C,i,i,i,28,i,i
CC(C)NS(=O)(=O)c1ccc(OCC(=O)N2CCN(c3ccccc3)CC2)cc1,i,i,i,i,i,i
CCCCCOc1ccc(Br)cc1/C(C)=N/NC1=NCCN1,i,i,i,i,i,i
CN1CCN(C(CNC(=O)C(=O)NC2CCCCC2)c2ccc(F)cc2)CC1 (stereo not drawn),i,i,i,i,i,i
CC(Oc1ccccc1)C(=O)OCC(=O)Nc1sccc1C(N)=O (stereo not drawn),i,i,i,40,i,i
Cc1cc(C)c(NC(=O)c2ccc3c(c2)C(=O)N(Cc2cccnc2)C3=O)c(C)c1,i,i,i,i,i,i
Oc1ccc(Br)cc1-c1cc(-c2ccccc2F)[nH]n1,i,i,i,i,i,26
CC(C)NS(=O)(=O)c1ccc(CCC(=O)N2CCC(C(N)=O)CC2)cc1,i,i,i,i,i,i
O=C1C[C@@H](c2ccc(O)cc2)Oc2cc(O)cc(O)c21,i,i,i,i,i,i
COc1ccccc1NS(=O)(=O)c1cccc(NC(=O)Nc2ccc(Cl)cc2)c1,i,i,i,44,i,38
COc1cccc(OC)c1C(=O)Nn1c(-c2cccs2)nc2ccccc2c1=O,i,i,i,i,i,i
Cc1[nH]n(C)c(=O)c1[N+](=O)[O-],i,i,i,i,i,i
SMILES,M1 PAM parental,M1 PAM,M1 ag parental,CHRM1 antagonist,CHRM1 agonist,CHO-K1 Ca antag
c1ccc(-c2ccc(OCCCNC3CCCC3)cc2)cc1,i,i,i,36,i,i
CC1CCCN(C(=O)COC(=O)c2cc(-c3cccs3)nn2-c2ccccc2)C1 (stereo not drawn),i,i,i,46,i,i
O=C(Nc1ccc2c(c1)OCCO2)c1[nH]c(C(F)(F)F)nc1-c1ccccc1,i,i,i,i,i,i
COc1ccc(OC)c(CNS(=O)(=O)c2c(C)nc3scc(C)n3c2=O)c1,i,i,i,i,i,i
CCN(CC)S(=O)(=O)c1ccc(NC(=O)c2ccc(OCC3CCCO3)cc2)cc1 (stereo not drawn),i,i,i,i,i,i
Cc1ccc(C)c2sc(N3CCN(C(=O)c4ccc([N+](=O)[O-])o4)CC3)nc12,i,i,i,i,i,i
Cc1ccc(N2NC(C)(c3cccs3)NC2=S)cc1 (stereo not drawn),i,i,i,i,i,i
CCOC(=O)c1ccccc1NC(=O)CSc1nc2[nH]ncc2c(=O)[nH]1,i,i,i,35,i,i
CN(C)S(=O)(=O)c1cccc(NC(=O)COc2ccccc2C(=O)Nc2ccccc2)c1,i,i,i,41.3,i,i
CSc1cccc(NC(=O)Nc2ccc(Cl)cc2)c1,i,i,i,i,i,26
CCCC1/C(=N/O)CC(c2ccccc2)NC1c1ccccc1 (stereo not drawn),i,i,18,i,i,37
Oc1ccc(Br)cc1C=Nc1ccc2c3c(cccc13)CC2,i,i,22.0,i,i,32.4
Cc1ccc(NC(=O)COC(=O)Cc2ccc(Br)cc2)cc1S(=O)(=O)N1CCOCC1,i,i,i,35,i,i
O=C(CSc1c2c(nc3ccc(Cl)cc13)CCCC2)NCCCN1CCOCC1,i,i,i,98,i,i
COc1ccc(N2C[C@H](C)[C@@H](CC(=O)Nc3ccc(Br)cc3)C2=O)cc1,i,i,i,i,i,24.6
Nc1[nH]c(C(=O)c2ccccc2)c(-c2c(F)cccc2F)c1C(=O)c1ccc(Cl)c(Cl)c1,i,nt,i,nt,nt,i
CCN(CC)CCn1c2c(c(SCC(=O)Nc3cccc(C(C)=O)c3)nc1=O)CCCC2,i,i,i,61,i,i
COc1ccc(OC)c(CNC(=O)CCC(=O)N2Cc3cccc(OC)c3Oc3ncccc32)c1,i,i,i,i,i,i
Cc1cc(C(=O)CSc2nc(N)cc(=O)[nH]2)c(C)n1CC1CCCO1 (stereo not drawn),i,i,i,i,i,i
Cc1cc(OCC(=O)Nc2ccncc2)cc(C)c1Cl,i,i,i,30,i,i
CCC(=O)c1ccc(OCC(=O)OCC(=O)NCCC2=CCCCC2)cc1,i,i,i,i,i,i
CCCCN(CCCNC(=S)NCCCc1cnc[nH]1)c1ccc(Br)cn1,i,i,i,i,i,i
COC(=O)c1ccc2c(c1)c(-c1ccccc1)c(-c1ccccc1)n2C,i,i,i,i,i,i
CCOc1cccc(/C=C(/C#N)c2nc3ccccc3[nH]2)c1OCC(=O)O,i,i,i,i,i,i
CC(NC(=O)C1(c2cccs2)CCOCC1)c1ccccc1 (stereo not drawn),i,i,i,i,i,i
COc1ccc(C(c2c(C)[nH]n(-c3ccccc3)c2=O)c2c(C)[nH]n(-c3ccccc3)c2=O)cc1OC,i,i,15.4,i,i,i
COc1ccc(C(=O)C2CCCN(S(=O)(=O)c3ccc(C(C)=O)cc3)C2)c(C)c1 (stereo not drawn),i,i,16,43,i,i
CC1(C)Cc2c(sc3nn[nH]c(=O)c23)CO1,i,i,i,i,i,i
COc1cccc(C(c2nnnn2C(C)(C)C)N2CCN(C/C=C/c3ccccc3)CC2)c1OC (stereo not drawn),i,i,i,42,i,i
CCCc1cc(NCc2ccccn2)n2c(nc3ccccc32)c1C#N,i,i,15,i,i,i
